# Measured values as given in PubChem BioAssay (NCATS).
# “And” between values parts separate entries of the source, which are not always exact repeats. Equal values may be shown once. Inconclusive results are not listed. Entries that show only a call come without a potency. A number with no mark means an inactive call. The source made the active and inactive calls. The call rests on the fitted dose curve; in most records, active means well fitted curve in the direction sought with a large enough effect; inconclusive means small, poorly fitted or top-dose-only effect, or another doubt; inactive means no such curve, though single readings can be large; an effect the other way counts as inactive or inconclusive.
# How the values were obtained:
# [1] = system: Zika virus NS2B-NS3 protease (unlinked); test: Optimization of GU AMC qHTS for Zika virus inhibitors: Unlinked NS2B-NS3 protease assay (AID 1347151); further: nearly all actives have a fitted effect of over 80% in size; further: potency means the concentration at half of the fitted maximal effect; on activity change, negative = inhibition: series mostly up to about 52 µM
# Outline: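 In this qHTS, compounds acted on 25 nM unlinked Zika NS2B–NS3 in pH 8.0 Tris/Tween buffer. Cleavage of an AMC peptide ran 15 min at room temperature, to about 20% conversion.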
# [2] = system: Zika virus NS2B-NS3 protease; test: Primary screen GU AMC qHTS for Zika virus inhibitors (AID 1347154); further: nearly all actives have a fitted effect of over 70% in size; further: potency means the concentration at half of the fitted maximal effect
# Outline: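 Fluorogenic AMC-substrate cleavage by noncovalent NS2B-NS3 protease complex (25 nM, pH 8.0 Tris buffer with Tween 20) followed for 15 minutes at room temperature (~20% conversion). Percent inhibition from ex340/em450 signal change, fitted by 4-parameter Hill equation.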
# [3] = system: Zika virus NS2B-NS3 protease (linked construct); test: Primary screen NINDS Rhodamine qHTS for Zika virus inhibitors (AID 1347160); further: nearly all actives have a fitted effect of over 55% in size; further: potency means the concentration at half of the fitted maximal effect
# Outline: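 Rhodamine110-peptide cleavage (1.5 µM substrate) by 25 nM linked NS2B-NS3 enzyme at pH 8.0 (Tris, Tween 20), after 15 min RT preincubation with compounds; 15-min fluorescence change normalized to controls and Hill-fitted.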
# [4] = OV-KATE Cancer Cell Toxicity qHTS against the NCATS CANVASS Library (AID 1347345)
# Outline: (§1)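 Toxicity is measured over 72 h of compound exposure at 37 degrees C under 5% CO2. Each well holds 1000 cells, pre-incubated for 4 hours before dosing across an 11-point range. CellTiter-Glo luminescence gives viability.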
# [5] = HPAF-II Cancer Cell Toxicity qHTS against the NCATS CANVASS Library (AID 1347346); further: series mostly up to about 38 µM; nearly all actives have a fitted effect of over 55% in size
# Outline: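 Cytotoxicity read-out was CellTiter-Glo luminescence after 72 h at 37 degrees C exposure of HPAF-II cells (1000/well) to compounds in an 11-point titration.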
# [6] = UWB1.289 Cancer Cell Toxicity qHTS against the NCATS CANVASS Library (AID 1347347); further: series mostly up to about 38 µM; nearly all actives have a fitted effect of over 60% in size
# Outline: as §1
# [7] = OV-SAHO Cancer Cell Toxicity qHTS against the NCATS CANVASS Library (AID 1347348); further: series mostly up to about 38 µM; nearly all actives have a fitted effect of over 55% in size
# Outline: as §1
# [8] = Panc-1005 Cancer Cell Toxicity qHTS against the NCATS CANVASS Library (AID 1347349); further: series mostly up to about 38 µM; nearly all actives have a fitted effect of over 60% in size
# Outline: as §1
# [9] = SW1088 Cancer Cell Toxicity qHTS against the NCATS CANVASS Library (AID 1347350); further: series mostly up to about 38 µM; nearly all actives have a fitted effect of over 75% in size
# Outline: as §1
# [10] = system: Zika virus NS2B-NS3 protease (linked construct); test: Confirmatory screen NINDS AMC qHTS for Zika virus inhibitors (AID 1347152); further: nearly all actives have a fitted effect of over 70% in size; further: potency means the concentration at half of the fitted maximal effect;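 on activity change, negative = inhibition: AMC fluorescence gain from cleaved Bz-Nle-KRR-AMC substrate over 15 min; top concentration of the series differs between compounds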
# Outline: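 Concentration-response confirmation used the NINDS linked protease (NS2B hydrophilic domain joined to NS3 protease domain), 1 nM, with a 15-min compound preincubation. Substrate, Nle-KRR-AMC at 10 microM, was read by UV fluorescence before and after 15 min.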
# [11] = system: Zika virus NS2B-NS3 protease (unlinked complex); test: Confirmatory screen GU AMC qHTS for Zika virus inhibitors (AID 1347153); further: nearly all actives have a fitted effect of over 70% in size;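 on potency: enzyme at 25 nM with substrate at 10 µM below its Km of 18.3 µM; potency means the concentration at half of the fitted maximal effect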
# Outline: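 Compounds were preincubated 15 min at room temperature with 25 nM noncovalent NS2B-NS3 protease at pH 8.0; AMC substrate added at 10 microM and 15-min fluorescence gain (340/450 nm) converted to percent inhibition, fitted 4-parameter.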
# [12] = Confirmatory screen GU Rhodamine qHTS for Zika virus inhibitors qHTS (AID 1347157); conditions: purified enzyme assay, Rhodamine110 substrate fluorescence, 15 min; further: potency means the concentration at half of the fitted maximal effect; nearly all actives have a fitted effect of over 70% in size
# Outline: (§2)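 Percent inhibition came from the 15-min rise in Rhodamine110 fluorescence (1.5 microM substrate, ~15% conversion), normalized to no-inhibitor and no-enzyme wells and Hill-fitted. Unlinked protease, 25 nM, pH 8.0 Tris buffer; compounds up to 114 microM, 15-min preincubation.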
# [13] = system: Zika virus NS2B-NS3 protease (unlinked complex); test: Primary screen GU Rhodamine qHTS for Zika virus inhibitors: Unlinked NS2B-NS3 protease assay (AID 1347159); further: nearly all actives have a fitted effect of over 60% in size; further: potency means the concentration at half of the fitted maximal effect
# Outline: as §2
# [14] = Confirmatory screen NINDS Rhodamine qHTS for Zika virus inhibitors (AID 1347161); further: nearly all actives have a fitted effect of over 60% in size; further: potency means the concentration at half of the fitted maximal effect;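 on activity change, negative = inhibition: purified Zika NS2B-NS3 protease with linked NS2B cofactor domain and Rhodamine110 peptide substrate; series mostly up to about 110 µM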
# Outline: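 Purified NS2B-NS3 protease with the NS2B hydrophilic domain joined by a flexible linker (25 nM) in 10 mM Tris-HCl pH 8.0, 0.01% Tween 20, preincubated 15 min at RT with compound; Rhodamine110 peptide substrate 1.5 µM; fluorescence change over 15 min; 4-parameter Hill fit.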
# [15] = system: Zika virus NS2B-NS3 protease (linked); test: 384 well plate NINDS AMC confirmatory qHTS for Zika virus inhibitors (AID 1347163); conditions: Recombinant NS2B-NS3 protease, Ac-VKTGKR-AMC fluorescence; further: potency means the concentration at half of the fitted maximal effect; nearly all actives have a fitted effect of over 50% in size
# Outline: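 Fluorescence at 355/460 nm was read after 25 minutes of cleavage of 30 microM Ac-VKTGKR-AMC at room temperature, in the dark. Before substrate addition, compounds (up to 1 mM final) sat ~15 minutes with 5, 30 or 60 nM linked protease. Signals were normalized to no-enzyme and no-inhibitor wells.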
# [16] = system: Zika virus NS2B-NS3 protease (linked construct); test: 384 well plate NINDS Rhodamine confirmatory qHTS for Zika virus inhibitors (AID 1347164); further: potency means the concentration at half of the fitted maximal effect; nearly all actives have a fitted effect of over 65% in size
# Outline: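 Cleavage of Ac-LKRR-Rhodamine 110 (10 microM final) by linked protease (final 5, 30 or 60 nM) was followed as fluorescence at 485/538 nm after 25 min, room temperature, dark. Compounds preincubated ~15 min.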
# [17] = Vero cells viability qHTS for Zika virus inhibitors (AID 1347167)
# Outline: (§3)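 Luminescent ATP readout (CellTiter Glo) after 30 min at 37 degrees C gives viability; cells in DMEM + 4% FBS were treated 24 to 48 hours with compound, following overnight attachment.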
# [18] = HepG2 cells viability qHTS for Zika virus inhibitors (AID 1347168)
# Outline: as §3
# [19] = Tertiary RLuc qRT-PCR qHTS assay for Zika virus inhibitors (AID 1347169); further: nearly all actives have a fitted effect of over 55% in size; further: potency means the concentration at half of the fitted maximal effect; on activity change, negative = inhibition: top concentration of the series differs between compounds
# Outline: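 Inhibition of ZIKV-RLuc replication in Vero cells, read as Renilla luminescence 1-1.5 hrs after live-cell substrate addition, following 48-72 hrs infection at MOI 1-2 in presence of compound.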
# [20] = ZIKV-mCherry secondary qHTS for Zika virus inhibitors (AID 1347158); further: top concentration of the series differs between compounds
# Outline: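 Percent infection is the share of Hoechst-identified Vero nuclei with mCherry signal above 450 RFU (3 SD over negative controls). Cells were infected with recombinant ZIKV-mCherry at MOI 1 after compound addition and imaged 48–72 h later.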
smiles,measurement,setting,value
NCC(O)c1ccc(O)cc1 (stereo not given),Potency,[1],inactive
same,Potency,[2],inactive
same,Potency,[3],inactive
same,outcome,[4],inactive
same,outcome,[5],inactive
same,outcome,[6],inactive
same,outcome,[7],inactive
same,outcome,[8],inactive
same,outcome,[9],inactive
NCC(CC(=O)O)c1ccc(Cl)cc1 (stereo not given),Potency,[1],inactive
same,"activity change, negative = inhibition",[2],-12.9% [at 0.59 µM]
Cc1ncc(CNC(=O)N(CCCl)N=O)c(N)n1,Potency,[1],inactive
same,Potency,[2],inactive
Cc1cccc(C)c1NC1=NCCCS1,Potency,[1],inactive
same,Potency,[2],inactive
NN=C(N)N,Potency,[1],inactive
same,Potency,[2],inactive
COc1ccc(C(CN(C)C)C2(O)CCCCC2)cc1 (stereo not given),Potency,[1],inactive
same,Potency,[2],inactive
Cc1cc(SCc2sc(-c3ccc(C(F)(F)F)c(F)c3)nc2C)ccc1OCC(=O)O,Potency,[10],17.1 µM (active) and 12.4 µM (active)
same,Potency,[11],19.2 µM (active) and 17.1 µM (active)
same,Potency,[2],7.64 µM (active)
same,Potency,[12],2.21 µM (active)
same,Potency,[13],2.82 µM (active)
same,Potency,[3],1.78 µM (active)
same,Potency,[14],1.75 µM (active) and 1.96 µM (active) and 1.97 µM (active)
same,Potency,[15],39.8 µM (active)
same,Potency,[16],35.5 µM (active)
same,outcome,[17],inactive
same,outcome,[18],inactive
same,Potency,[19],23.4 µM (active)
O=C1NCN(c2ccccc2)C12CCN(CC1COc3ccccc3O1)CC2 (stereo not given),Potency,[1],inactive
same,Potency,[2],inactive
O=c1[nH]c2ccccc2n1CCCN1CCC(n2c(=O)[nH]c3cc(Cl)ccc32)CC1,Potency,[1],inactive
same,Potency,[2],inactive
c1ccc(C2CC2)c(OCC2=NCCN2)c1,Potency,[1],inactive
same,Potency,[2],inactive
CC(C)=CCOc1c2occc2cc2ccc(=O)oc12,Potency,[1],inactive
same,Potency,[2],inactive
O=C(O)C(=O)c1cn(Cc2ccccc2)c2ccc(-c3ccc(OC(F)(F)F)cc3)cc12,Potency,[10],7.84 µM (active)
same,Potency,[11],9.61 µM (active)
same,Potency,[2],6.07 µM (active)
same,Potency,[12],1.24 µM (active) and 1.56 µM (active)
same,outcome,[20],inactive
same,Potency,[13],1.58 µM (active)
same,Potency,[3],2.51 µM (active)
same,Potency,[14],1.24 µM (active) and 1.75 µM (active)
same,Potency,[15],11.2 µM (active)
same,Potency,[16],12.6 µM (active) and 3.16 µM (active)
same,outcome,[17],inactive
same,outcome,[18],inactive
CCCN1CCC[C@@H]2Cc3[nH]ncc3C[C@H]21,Potency,[1],inactive
same,Potency,[2],inactive
CC(=O)[C@H]1CC[C@H]2[C@@H]3CC[C@H]4C[C@](C)(O)CC[C@]4(C)[C@H]3CC[C@]12C,Potency,[1],inactive
same,Potency,[2],inactive
CNCC(O)c1ccc(O)cc1 (stereo not given),Potency,[1],inactive
same,Potency,[2],inactive
Nc1ccncc1,Potency,[1],inactive
same,Potency,[2],inactive
NCC1(CC(=O)O)CCCCC1,Potency,[1],inactive
same,Potency,[2],inactive
Fc1ccc(C(OCCN2CCN(CCCc3ccccc3)CC2)c2ccc(F)cc2)cc1,Potency,[1],inactive
same,Potency,[2],inactive
COC[C@H]1OC(=O)c2coc3c2[C@@]1(C)C1=C(C3=O)C2CCC(=O)[C@@]2(C)C[C@H]1OC(C)=O (stereo not given in full),Potency,[1],inactive
same,Potency,[2],inactive
same,Potency,[13],inactive
same,Potency,[3],inactive
C[C@@H]1O[C@@H](O[C@H]2C[C@@H](O)[C@]3(CO)[C@H]4[C@H](O)C[C@]5(C)[C@@H](C6=CC(=O)OC6)CC[C@]5(O)[C@@H]4CC[C@]3(O)C2)[C@H](O)[C@H](O)[C@H]1O,Potency,[1],inactive
same,Potency,[2],inactive
same,Potency,[13],inactive
same,Potency,[3],inactive
same,outcome,[17],inactive
same,outcome,[18],inactive
same,Potency,[19],117 nM (active) and 58.7 nM (active)
CC[C@@H](CO)NC(=O)[C@@H]1C=C2c3cccc4[nH]cc(c34)C[C@H]2N(C)C1,Potency,[1],23.8 µM (active)
Cc1ccc(S(=O)(=O)N[C@@H](CCCCN)C(=O)CCl)cc1,Potency,[1],inactive
same,Potency,[2],inactive
CCC1(C2=NCCN2)Cc2ccccc2O1 (stereo not given),Potency,[1],inactive
same,Potency,[2],inactive
c1ccc2c(c1)OCC(C1=NCCN1)O2 (stereo not given),Potency,[1],inactive
same,Potency,[2],inactive
COc1ccccc1N1CCNCC1,Potency,[1],inactive
same,Potency,[2],inactive
CC(CCc1ccccc1)NC(C)C(O)c1ccc(O)cc1 (stereo not given),Potency,[1],inactive
same,Potency,[2],inactive
CC(=O)[C@H]1CC[C@H]2[C@@H]3CC[C@H]4C[C@H](O)CC[C@]4(C)[C@H]3C(=O)C[C@]12C,Potency,[1],inactive
same,Potency,[2],inactive
O=c1[nH]c2ccccc2n1C1CCN(CCCC(c2ccc(F)cc2)c2ccc(F)cc2)CC1,Potency,[1],inactive
same,Potency,[2],inactive
same,Potency,[13],inactive
same,Potency,[3],inactive
Cc1cccc(C)c1NC(=O)CN1CCCC1=O,Potency,[1],inactive
same,Potency,[2],inactive
CN1C[C@H](CNC(=O)OCc2ccccc2)C[C@@H]2c3cccc4c3c(cn4C)C[C@H]21,Potency,[1],23.8 µM (active)
same,Potency,[10],inactive
same,Potency,[11],inactive
same,Potency,[2],inactive
same,Potency,[14],inactive
same,outcome,[17],inactive
same,outcome,[18],inactive
same,Potency,[19],inactive
C[C@H]1O[C@@H](O[C@H]2[C@@H](O)C[C@H](O[C@H]3[C@@H](O)C[C@H](O[C@H]4CC[C@@]5(C)[C@H](CC[C@@H]6[C@@H]5CC[C@]5(C)[C@@H](C7=CC(=O)OC7)CC[C@]65O)C4)O[C@@H]3C)O[C@@H]2C)C[C@H](O)[C@@H]1O,Potency,[1],inactive
same,Potency,[2],inactive
same,Potency,[13],inactive
same,Potency,[3],inactive
same,outcome,[17],inactive
same,Potency,[19],0.107 µM (active)
CC(O)(CS(=O)(=O)c1ccc(F)cc1)C(=O)Nc1ccc(C#N)c(C(F)(F)F)c1 (stereo not given),Potency,[1],inactive
same,Potency,[2],inactive
same,Potency,[13],inactive
same,Potency,[3],inactive
CCN(C(C)=O)c1cccc(-c2ccnc3c(C#N)cnn23)c1,Potency,[10],27.1 µM (active)
same,Potency,[14],inactive
same,outcome,[17],inactive
same,outcome,[18],inactive
same,Potency,[19],inactive
Cc1ccc(-c2nc3ccc(C)cn3c2CC(=O)N(C)C)cc1,Potency,[10],27.1 µM (active)
same,Potency,[14],inactive
same,outcome,[17],inactive
same,outcome,[18],inactive
same,Potency,[19],inactive
O=c1oc2ccccc2c(O)c1C(CC(O)c1ccc(-c2ccc(Br)cc2)cc1)c1ccccc1 (stereo not given),Potency,[12],7.94 µM (active)
N[C@@H](Cc1ccc(Oc2cc(I)c(O)c(I)c2)c(I)c1)C(=O)O,Potency,[12],6.31 µM (active)
same,outcome,[17],inactive
same,outcome,[18],inactive
same,Potency,[19],inactive
CNC(=O)N1N=C(c2ccc(N)cc2)c2cc3c(cc2CC1C)OCO3 (stereo not given),Potency,[13],inactive
same,Potency,[3],inactive
CNC(=O)c1ccc(N2C(=S)N(c3ccc(C#N)c(C(F)(F)F)c3)C(=O)C23CCC3)cc1F,Potency,[13],inactive
same,Potency,[3],inactive
